# In PubChem BioAssay AID1159580 (chemical genetic matrix, 2015):
# The campaign covered roughly 5,500 compounds. About 2,000 (36%) were called active. Inconclusive results (about 18%) are left out. The list shows a part of the results. Unmarked numbers belong to inactive results. Rule as the data show it: active = normalized growth mostly below about 0.91 (no sharp cut-off); inconclusive = no clear call, values can overlap the other calls; inactive = mostly above about 0.92.
# Experiment: chemical genetic growth profiling, strain panel (AID 1159580);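 also: tested at 20 µM; growth read once vehicle control cultures reached saturation at 30 °C; 1 = growth at the plate median or of vehicle wells; lower values mean less growth of the strain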
# Settings: growth OD
# [1] = S. cerevisiae deletion strains, locus YAL013W, strain DEP1, active compounds read low
# [2] = S. cerevisiae deletion strains, locus YBR229C, strain ROT2, active compounds read low
# [3] = S. cerevisiae deletion strains, locus YCL061C, strain MRC1, active compounds read low
# [4] = S. cerevisiae deletion strains, locus YDL101C, strain DUN1, active compounds read low
# [5] = S. cerevisiae deletion strains, locus YDL134C, strain PPH21, active compounds read low
# [6] = S. cerevisiae deletion strains, locus YDR150W, strain NUM1, active compounds read low
# [7] = S. cerevisiae deletion strains, locus YEL061C, strain CIN8, active compounds read low
# [8] = S. cerevisiae deletion strains, locus YGR078C, strain PAC10, active compounds read low
# [9] = S. cerevisiae deletion strains, locus YGR229C, strain SMI1, active compounds read low
# [10] = S. cerevisiae deletion strains, locus YHR030C, strain SLT2, active compounds read low
# [11] = S. cerevisiae deletion strains, locus YHR087W, strain rtc3, active compounds read low
# [12] = S. cerevisiae deletion strains, locus YJR043C, strain POL32, active compounds read low
# [13] = S. cerevisiae deletion strains, locus YJR075W, strain HOC1, active compounds read low
# [14] = S. cerevisiae deletion strains, locus YKL190W, strain CNB1, active compounds read low
# [15] = S. cerevisiae deletion strains, locus YLR039C, strain RIC1, active compounds read low
# [16] = S. cerevisiae deletion strains, locus YLR058C, strain SHM2 (second series), active compounds read low
# [17] = S. cerevisiae deletion strains, locus YLR085C, strain ARP6, active compounds read low
# [18] = S. cerevisiae deletion strains, locus YLR262C, strain YPT6, active compounds read low
# [19] = S. cerevisiae deletion strains, locus YML094W, strain GIM5, active compounds read low
# [20] = S. cerevisiae deletion strains, locus YMR219W, strain ESC1, active compounds read low
# [21] = S. cerevisiae deletion strains, locus YMR263W, strain SAP30, active compounds read low
# [22] = S. cerevisiae deletion strains, locus YMR307W, strain GAS1, active compounds read low
# [23] = S. cerevisiae deletion strains, locus YNL153C, strain GIM3, active compounds read low
# [24] = S. cerevisiae deletion strains, locus YNL298W, strain CLA4 (second series), active compounds read low
# [25] = S. cerevisiae deletion strains, locus YNL322C, strain KRE1, active compounds read low
# [26] = S. cerevisiae deletion strains, locus YNR030W, strain Alg12, active compounds read low
# [27] = S. cerevisiae deletion strains, locus YOL006C, strain TOP1, active compounds read low
# [28] = S. cerevisiae deletion strains, locus YPL055C, strain LGE1, active compounds read low
# [29] = S. cerevisiae deletion strains, locus YPL241C, strain CIN2, active compounds read low
# [30] = S. cerevisiae deletion strains, locus YPR135W, strain CTF4, active compounds read low
# [31] = S. cerevisiae deletion strains, locus YNL128W, strain TEP1, active compounds read low
smiles,measurement,setting,value
Cc1ccc(C(=O)NNC(=O)c2ccncc2)c(C)c1,normalized growth,[1],0.994
same,normalized growth,[2],0.993
same,normalized growth,[3],1.01
same,normalized growth,[4],1.02
same,normalized growth,[5],1
same,normalized growth,[6],0.925
same,normalized growth,[7],0.993
same,normalized growth,[8],1
same,normalized growth,[9],1.01
same,normalized growth,[10],1.01
same,normalized growth,[11],1
same,normalized growth,[12],1.01
same,normalized growth,[13],1.03
same,normalized growth,[14],1.01
same,normalized growth,[15],1.03
same,normalized growth,[16],0.994
same,normalized growth,[17],0.98
same,normalized growth,[18],1.02
same,normalized growth,[19],0.983
same,normalized growth,[20],0.988
same,normalized growth,[21],0.965
same,normalized growth,[22],1.01
same,normalized growth,[23],1.01
same,normalized growth,[24],1.03
same,normalized growth,[25],0.991
same,normalized growth,[26],1.01
same,normalized growth,[27],1.06
same,normalized growth,[28],0.934
same,normalized growth,[29],0.998
same,normalized growth,[30],1.08
same,normalized growth,"S. cerevisiae strains, strain wild type, active compounds read low",1.01
S=c1nc(-c2ccccc2)[nH][nH]1,normalized growth,[1],0.997
same,normalized growth,[2],1.01
same,normalized growth,[4],1.02
same,normalized growth,[5],0.979
same,normalized growth,[6],1.01
same,normalized growth,[7],0.992
same,normalized growth,[8],0.988
same,normalized growth,[9],0.994
same,normalized growth,[10],1.06
same,normalized growth,[11],1.01
same,normalized growth,[12],0.99
same,normalized growth,[13],0.982
same,normalized growth,[14],0.982
same,normalized growth,[15],1.02
same,normalized growth,[16],0.999
same,normalized growth,[17],1.03
same,normalized growth,[18],0.991
same,normalized growth,[19],1.11
same,normalized growth,[20],0.999
same,normalized growth,[21],0.998
same,normalized growth,[22],1.08
same,normalized growth,[31],0.985
same,normalized growth,[23],0.998
same,normalized growth,[24],0.992
same,normalized growth,[25],1
same,normalized growth,[26],1.01
same,normalized growth,[27],1.06
same,normalized growth,[28],1.03
same,normalized growth,[29],1.01
same,normalized growth,[30],1.02
CSc1nc(Sc2n[nH]c(-c3ccccc3)n2)cc(Sc2n[nH]c(-c3ccccc3)n2)n1,normalized growth,"S. cerevisiae deletion strains, locus YAR019C, strain CDC15, active compounds read low",1.01
same,normalized growth,"S. cerevisiae deletion strains, locus YBL105C, strain PKC1, active compounds read low",0.99
same,normalized growth,"S. cerevisiae deletion strains, locus YBR135W, strain CKS1, active compounds read low",0.999
same,normalized growth,"S. cerevisiae deletion strains, locus YBR136W, strain MEC1, active compounds read low",1
same,normalized growth,"S. cerevisiae deletion strains, locus YBR160W, strain CDC28, active compounds read low",1
same,normalized growth,"S. cerevisiae deletion strains, locus YDL017W, strain CDC7, active compounds read low",0.995
same,normalized growth,"S. cerevisiae deletion strains, locus YDL028C, strain MPS1, active compounds read low",1.03
same,normalized growth,[4],0.991
same,normalized growth,"S. cerevisiae deletion strains, locus YDL108W, strain KIN28, active compounds read low",1.01
same,normalized growth,"S. cerevisiae deletion strains, locus YDL132W, strain cdc53, active compounds read low",0.995
same,normalized growth,"S. cerevisiae deletion strains, locus YDL214C, strain PRR2, active compounds read low",1.01
same,normalized growth,"S. cerevisiae deletion strains, locus YDR052C, strain DBF4, active compounds read low",0.995
same,normalized growth,"S. cerevisiae deletion strains, locus YDR054C, strain cdc34, active compounds read low",0.984
same,normalized growth,"S. cerevisiae deletion strains, locus YDR226W, strain ADK1, active compounds read low",1.01
same,normalized growth,"S. cerevisiae deletion strains, locus YDR477W, strain SNF1, active compounds read low",1.01
same,normalized growth,"S. cerevisiae deletion strains, locus YER123W, strain YCK3, active compounds read low",1.03
same,normalized growth,"S. cerevisiae deletion strains, locus YER133W, strain GLC7, active compounds read low",1
same,normalized growth,"S. cerevisiae deletion strains, locus YFL009W, strain cdc4, active compounds read low",1
same,normalized growth,"S. cerevisiae deletion strains, locus YFL029C, strain CAK1, active compounds read low",1.02
same,normalized growth,"S. cerevisiae deletion strains, locus YFR003C, strain YPI1, active compounds read low",0.99
same,normalized growth,"S. cerevisiae deletion strains, locus YFR019W, strain FAB1, active compounds read low",1
same,normalized growth,"S. cerevisiae deletion strains, locus YFR028C, strain CDC14, active compounds read low",1.01
same,normalized growth,"S. cerevisiae deletion strains, locus YGR040W, strain KSS1, active compounds read low",1.02
same,normalized growth,"S. cerevisiae deletion strains, locus YGR052W, strain FMP48, active compounds read low",1
same,normalized growth,"S. cerevisiae deletion strains, locus YGR092W, strain DBF2, active compounds read low",1.01
same,normalized growth,[10],1.13
same,normalized growth,"S. cerevisiae deletion strains, locus YHR079C, strain IRE1, active compounds read low",0.928
same,normalized growth,"S. cerevisiae deletion strains, locus YHR082C, strain KSP1, active compounds read low",1.22
same,normalized growth,"S. cerevisiae deletion strains, locus YHR205W, strain SCH9, active compounds read low",1
same,normalized growth,"S. cerevisiae deletion strains, locus YIL147C, strain SLN1, active compounds read low",1.01
same,normalized growth,"S. cerevisiae deletion strains, locus YJL095W, strain BCK1, active compounds read low",0.875
same,normalized growth,"S. cerevisiae deletion strains, locus YJL128C, strain PBS2, active compounds read low",0.978
same,normalized growth,"S. cerevisiae deletion strains, locus YJL157C, strain FAR1, active compounds read low",1.02
same,normalized growth,"S. cerevisiae deletion strains, locus YJR016C, strain ILV3, active compounds read low",1.01
same,normalized growth,"S. cerevisiae deletion strains, locus YJR066W, strain TOR1 (second series), active compounds read low",1.01
same,normalized growth,"S. cerevisiae deletion strains, locus YJR066W, strain TOR1, active compounds read low",1.2
same,normalized growth,"S. cerevisiae deletion strains, locus YKL048C, strain ELM1, active compounds read low",1.01
same,normalized growth,"S. cerevisiae deletion strains, locus YKL067W, strain YNK1, active compounds read low",1.01
same,normalized growth,"S. cerevisiae deletion strains, locus YKL101W, strain HSL1, active compounds read low",1.01
same,normalized growth,"S. cerevisiae deletion strains, locus YKL193C, strain SDS22, active compounds read low",1.02
same,normalized growth,"S. cerevisiae deletion strains, locus YKL203C, strain TOR2, active compounds read low",1.09
same,normalized growth,"S. cerevisiae deletion strains, locus YLR113W, strain HOG1, active compounds read low",0.855 (active)
same,normalized growth,"S. cerevisiae deletion strains, locus YLR133W, strain CKI1, active compounds read low",1.01
same,normalized growth,"S. cerevisiae deletion strains, locus YLR403W, strain SFP1, active compounds read low",1.03
same,normalized growth,"S. cerevisiae deletion strains, locus YML070W, strain DAK1, active compounds read low",1.01
same,normalized growth,"S. cerevisiae deletion strains, locus YMR001C, strain CDC5, active compounds read low",1.01
same,normalized growth,"S. cerevisiae deletion strains, locus YMR205C, strain PFK2 (second series), active compounds read low",1.02
same,normalized growth,"S. cerevisiae deletion strains, locus YMR277W, strain FCP1, active compounds read low",1.02
same,normalized growth,"S. cerevisiae deletion strains, locus YNL006W, strain LST8, active compounds read low",1
same,normalized growth,"S. cerevisiae deletion strains, locus YNL020C, strain ARK1, active compounds read low",1.01
same,normalized growth,"S. cerevisiae deletion strains, locus YNL161W, strain CBK1, active compounds read low",1
same,normalized growth,"S. cerevisiae deletion strains, locus YNL183C, strain NPR1, active compounds read low",0.929
same,normalized growth,"S. cerevisiae deletion strains, locus YNL207W, strain RIO2, active compounds read low",1.01
same,normalized growth,"S. cerevisiae deletion strains, locus YNL222W, strain SSU72, active compounds read low",1.01
same,normalized growth,"S. cerevisiae deletion strains, locus YNL307C, strain MCK1 (second series), active compounds read low",1.01
same,normalized growth,"S. cerevisiae deletion strains, locus YOL078W, strain AVO1, active compounds read low",1.02
same,normalized growth,"S. cerevisiae deletion strains, locus YOL136C, strain PFK27, active compounds read low",1.03
same,normalized growth,"S. cerevisiae deletion strains, locus YOR061W, strain CKA2, active compounds read low",1.02
same,normalized growth,"S. cerevisiae deletion strains, locus YOR119C, strain RIO1, active compounds read low",1.05
same,normalized growth,"S. cerevisiae deletion strains, locus YOR231W, strain MKK1, active compounds read low",0.913
same,normalized growth,"S. cerevisiae deletion strains, locus YOR329C, strain SCD5, active compounds read low",1
same,normalized growth,"S. cerevisiae deletion strains, locus YPL031C, strain PHO85, active compounds read low",1.02
same,normalized growth,"S. cerevisiae deletion strains, locus YPL153C, strain RAD53, active compounds read low",1.01
same,normalized growth,"S. cerevisiae deletion strains, locus YPL204W, strain HRR25, active compounds read low",1.01
same,normalized growth,"S. cerevisiae deletion strains, locus YPL209C, strain IPL1, active compounds read low",0.998
same,normalized growth,"S. cerevisiae deletion strains, locus YPL256C, strain CLN2, active compounds read low",0.89
same,normalized growth,"S. cerevisiae deletion strains, locus YPR025C, strain CCL1, active compounds read low",1.01
same,normalized growth,"S. cerevisiae deletion strains, locus YPR106W, strain ISR1, active compounds read low",1
same,normalized growth,"S. cerevisiae deletion strains, locus YPR111W, strain DBF20, active compounds read low",1
same,normalized growth,"S. cerevisiae deletion strains, strain NNK1, active compounds read low",1.01
same,normalized growth,"S. cerevisiae deletion strains, strain TSCII, active compounds read low",1.01
O=c1nc(-c2ccccc2)nc(-c2ccccc2)[nH]1,normalized growth,[1],0.985
same,normalized growth,[2],1
same,normalized growth,[3],0.999
same,normalized growth,[4],1.03
same,normalized growth,[5],0.955
same,normalized growth,[6],0.993
same,normalized growth,[7],0.97
same,normalized growth,[8],1
same,normalized growth,[10],0.972
same,normalized growth,[11],0.987
same,normalized growth,[12],0.986
same,normalized growth,[13],1
same,normalized growth,[14],0.96
same,normalized growth,[15],0.922
same,normalized growth,[16],0.993
same,normalized growth,[17],0.951
same,normalized growth,[18],0.902
same,normalized growth,[19],1.08
same,normalized growth,[20],1
same,normalized growth,[21],1.01
same,normalized growth,[31],0.968
same,normalized growth,[23],1.01
same,normalized growth,[24],0.944
same,normalized growth,[25],0.984
same,normalized growth,[26],0.989
same,normalized growth,[27],0.932
same,normalized growth,[28],1.01
same,normalized growth,[29],1.03
same,normalized growth,[30],0.991
